One may read the AC50 as the concentration at which the activity in the assay is half-maximal.

Molecules are shown by their SMILES. Activity calls are given as the source filed them. The calls were made as follows: active = hit-call score of the fitted dose curve at least 0.9, where 1 is the maximum; inactive = score below 0.9.

The source of these data is PubChem BioAssay (EPA / NIEHS).

Read-out in this experiment: Heat shock 70 kDa protein 1 (HSPA1A), gene 3303
As to the kind of experiment: LTEA_HepaRG_HSPA1A: Life Technologies and Expression Analysis (LTEA) Assay for Heat shock 70 kDa protein 1 (HSPA1A) using HepaRG (AID 2283502). The following applies: mRNA level, 48 h; actives raise or lower the signal. The protocol: LTEA_HepaRG is a cell based, multiplexed-readout assay that uses HepaRG, a human liver cell line, with measurements taken at 48 hours after chemical dosing on a 96-well plate.LTEA_HepaRG_HSPA1A is one of 102 assay component(s) measured in the LTEA HepaRG cell culture assay. It is a marker of Oxidative Stress.Data from the assay component LTEA_HepaRG_HSPA1A was analyzed into 1 endpoint. This assay endpoint, LTEA_HepaRG_HSPA1A, was analyzed with bidirectional fitting relative to DMSO as the negative control and baseline of activity. Using a type of inducible reporter, measures of mRNA induction for gain or loss-of-signal activity can be used to understand regulation of transcription factor activity. To generalize the intended target to other relatable targets, this assay endpoint is annotated to the dna binding intended target family, where the subfamily is heat shock protein.
A total of 1060 chemcials from the ToxCast library were tested in eight-point concentration-response experiments. Cell culture and cytotoxicity assays were conducted at Thermo Fisher Scientific's Custom Services facility (Madison, WI). A single lot of human HepaRG cells (Thermo Fisher Scientific, Frederick, MD) was used for the cell culture experiments. 96-well format collagen type I coated plates of human HepaRG cells were prepared using established methods. Briefly, cryopreserved HepaRG cells were thawed, plated at a density of approximately 100,000 cells/well in HepaRG Thaw, Plate, and General Purpose media (HPRG770, Thermo Fisher Scientific), and incubated for 48 hours. 0.5% DMSO was selected as vehicle control to balance the requisite need of DMSO in HepaRG cultures to maintain differentiation (for example, baseline metabolism, proportions of hepatocytes vs. cholangiocytes), while enabling further hepatic receptor pathway activation (for example, PXR and CAR) in response to chemical exposure. 48 hours after plating, the culture medium was replaced with HepaRG Serum-Free Incudtion Media. Cells were exposed to each test chemical in duplicate and maintained in CO2 incubators for another 48 hours. Chemical plates were thawed to room temperature and 200x concentrations of treatment groups were prepared. 8-point conentration-reponse curves were made with the highest exposure at 100 uM, followed by half-log dilutions, all in 0.5% DMSO. Each test plate contained variouse controls, induction positive controls (1mM phenobarbital), cytotoxicity positive controls ([…] aflatoxin B1), vehicle controls (0.5% DMSO), and total lysis controls (0.5% DMSO). Cell morphology images were taken using an Essen IncuCyte FLR automated microscope, with six 96-well plates imaged in about 24 minutes. Images were captured and exported and JPEG files. Spent culture media was transfered to black-well plates for the LDH assay, and remaining media was sorted at -80 C for later use. Cells were treated with RLT buffer and frozen until shipped for gene expression analysis. Total RNA was isolated from the cell suspension in 75 uL of Buffer RLT (Qiagen, Germantown, MD 20874) by Quintiles/Expression Analysis (Durham, NC) using a custom isolation procedure. Total RNA from each plate well was transferred to a preamplification plate. Fluidigm's 96.96 Dynamic ArrayTM (Fluidigm, Amsterdam, the Netherlands) technology was used for gene expression analyses by quantitative reverse transcription polymerase chain reaction (qRT-PCR, performed by Quintiles/Expression Analysis, Durham, NC)89. Standard TaqManTM Assays (Applied Biosystems/ThermoFisher Scientific, Foster City, CA) were used to assess the expression of 93 genes selected based on their selectivity and sensitivity to important hepatic receptors known to be modulated by environmental chemicals; importance in human hepatocyte functionality; and hepatotoxicity. […]
With `COc1cc(OC)nc(NC(=O)NS(=O)(=O)c2ncccc2OCC(F)(F)F)n1`, the AC50 was 0.237 µM (active).

For the compound `CC1(C)CCC(=Cc2ccc(Cl)cc2)C1(O)Cn1cncn1` (stereo not given), the compound was called inactive.

As to `CCCCOCN(C(=O)CCl)c1c(CC)cccc1CC`, the call was inactive.

As to `N#CN=C1SCCN1Cc1ccc(Cl)nc1`, the result was inactive.

For `Cc1cc(C)nc(Nc2ccccc2)n1`, the outcome was inactive.

For `O=C(O)c1c(Cl)ccc2cc(Cl)cnc12`, the outcome was inactive.

`CCOc1cc(C(C)(C)C)ccc1C1COC(c2c(F)cccc2F)=N1` (stereo not given): the compound was called inactive.

On to `COC(=O)NC(=S)Nc1ccccc1NC(=S)NC(=O)OC`, for which the result was inactive.

For the compound `CCOc1nc(C(Cl)(Cl)Cl)ns1`, the compound was classed as inactive.

As to `CO/N=C(/C1=NOCCO1)c1ccccc1Oc1ncnc(Oc2ccccc2Cl)c1F`, the result was inactive.

As for `CCNP(=S)(OC)O/C(C)=C/C(=O)OC(C)C` (stereo not given), the outcome was inactive.

With `CC1(C)C(C(=O)OC(C#N)c2cccc(Oc3ccccc3)c2)C1(C)C` (stereo not given), the compound was classed as inactive.

Regarding `C=CCOC(=O)C(C)(C)OC(=O)c1cc(-n2c(=O)cc(C(F)(F)F)n(C)c2=O)ccc1Cl`, the call was inactive.

On to `CC(C)=CC1C(C(=O)OCc2coc(Cc3ccccc3)c2)C1(C)C` (stereo not given), for which the outcome was inactive.

`COCC(C)N(C(=O)CCl)c1c(C)csc1C` (stereo not given): the result was inactive.

`CCOP(=S)(OCC)Oc1nc(Cl)n(C(C)C)n1`: the result was inactive.

Regarding `Cc1nc(N(C)C)nc(OC(=O)N(C)C)c1C`, the compound was called inactive.

In the case of `N#Cc1c[nH]cc1-c1cccc2c1OC(F)(F)O2`, the call was inactive.

Take `CC(C)Oc1cccc(NC(=O)c2ccccc2C(F)(F)F)c1`: the result was inactive.

`C=C(C)CN(CC)c1c([N+](=O)[O-])cc(C(F)(F)F)cc1[N+](=O)[O-]`: the compound was classed as inactive.

Regarding `CCOc1nc(F)cc2nc(S(=O)(=O)Nc3c(Cl)cccc3Cl)nn12`, the compound was classed as inactive.

In the case of `CCN(CC)c1nc(C)cc(OP(=S)(OC)OC)n1`, the call was inactive.

With `CC(C)C1(C)N=C(c2ncccc2C(=O)O)NC1=O` (stereo not given), the outcome was inactive.

`COc1ccc(-c2ccccc2)cc1NNC(=O)OC(C)C`: the compound was called inactive.

Consider `O=C(Nc1ccccc1-c1ccc(Cl)cc1)c1cccnc1Cl`, for which the outcome was inactive.

For the compound `CN/C(=N\[N+](=O)[O-])NCc1cnc(Cl)s1`, the compound was called inactive.

As for `CC(C)N1C(=O)c2ccccc2NS1(=O)=O`, the outcome was inactive.

For the compound `COC(=O)NS(=O)(=O)c1ccc(N)cc1`, the compound was classed as inactive.

`CCSC(=O)N1CCCCCC1`: the outcome was inactive.

In the case of `CCOC(=O)C(C)OC(=O)c1cc(Oc2ccc(C(F)(F)F)cc2Cl)ccc1[N+](=O)[O-]` (stereo not given), the compound was classed as inactive.

Take `Clc1nc(Cl)nc(Nc2ccccc2Cl)n1`: the compound was classed as inactive.

For `CCCCC(O)(Cn1cncn1)c1ccc(Cl)cc1Cl` (stereo not given), the AC50 was 18.8 µM (active).

For the compound `COc1cc(Cl)c(OC)cc1Cl`, the outcome was inactive.

In the case of `CCCC(=NOCC)C1=C(O)CC(CC(C)SCC)CC1=O` (stereo not given), the result was inactive.

`CSC(=O)c1c(C(F)F)nc(C(F)(F)F)c(C(=O)SC)c1CC(C)C`: the call was inactive.

On to `CCOP(=O)(OCC)Oc1nc(Cl)c(Cl)cc1Cl`, for which the call was inactive.

Take `COCC(=O)N(c1c(C)cccc1C)C(C)C(=O)OC` (stereo not given): the compound was classed as inactive.

On to `COC(=O)c1c(C(F)F)nc(C(F)(F)F)c(C2=NCCS2)c1CC(C)C`, for which the outcome was inactive.

For `CC(C)NC(=O)N1CC(=O)N(c2cc(Cl)cc(Cl)c2)C1=O`, the call was inactive.

Turning to `Cc1ccc(N=CN(C)C=Nc2ccc(C)cc2C)c(C)c1`, the outcome was inactive.
